From PubChem BioAssay (NCATS)
Results filed as inconclusive are left out. Entries that show only a call come without a potency. Active and inactive are the calls of the source. Unless noted, the call rests on the fitted dose curve; in most records, active means well fitted curve in the direction sought with a large enough effect; inconclusive means small, poorly fitted or top-dose-only effect, or another doubt; inactive means no such curve, though single readings can be large; an effect the other way counts as inactive or inconclusive.

Legend:
[1] = target: Calcium and integrin-binding protein 1 (Homo sapiens) (UniProt Q99828); assay: Primary qHTS for Identification of Calcium Integrin Binding Protein 1 (CIB1) Competitor (AID 1508620);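 further: GST tagged CIB1 binding a fluorescein labelled alphaIIb integrin peptide tracer; top concentration of the series differs between compounds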
Sequence of Calcium and integrin-binding protein 1 (Homo sapiens) (Q99828 whole entry, looked up): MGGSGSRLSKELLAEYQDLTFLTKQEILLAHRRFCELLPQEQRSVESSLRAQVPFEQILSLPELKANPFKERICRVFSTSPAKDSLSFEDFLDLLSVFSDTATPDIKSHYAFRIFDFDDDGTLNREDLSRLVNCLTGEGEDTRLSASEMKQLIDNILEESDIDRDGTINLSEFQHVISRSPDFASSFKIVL
Method in brief: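 Fluorescence polarization competition: CIB1-GST (1 uM final) preincubated with compound 15 min at room temperature, then FITC-labeled alphaIIb peptide (100 nM final) added for another 15 min. Polarization read at Ex 480/Em 540.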

[2] = target: N-terminal Xaa-Pro-Lys N-methyltransferase 1 (Homo sapiens) (UniProt Q9BV86); assay: Confirmatory qHTS for Inhibitors of N-terminal methyltransferase 1 (NTMT1): MTaseGlo Assay (AID 1645874); further: nearly all actives have a fitted effect of over 65% in size; further: potency means the concentration at half of the fitted maximal effect
Sequence of N-terminal Xaa-Pro-Lys N-methyltransferase 1 (Homo sapiens) (Q9BV86 whole entry, looked up): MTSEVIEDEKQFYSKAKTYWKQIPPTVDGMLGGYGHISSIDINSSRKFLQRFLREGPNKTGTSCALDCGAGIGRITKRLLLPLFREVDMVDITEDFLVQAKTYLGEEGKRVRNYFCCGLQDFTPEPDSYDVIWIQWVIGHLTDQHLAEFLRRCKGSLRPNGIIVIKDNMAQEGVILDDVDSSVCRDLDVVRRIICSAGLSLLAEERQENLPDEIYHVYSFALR
Method in brief: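 qHTS format: NTMT1 125 nM, SAM 100 uM, peptide SPKRIA 1 uM final; 15 min compound preincubation, 30 min reaction at room temperature. MTase-Glo luminescence.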

[3] = target: Lysosomal acid glucosylceramidase (Homo sapiens) (UniProt P04062); assay: Glucocerebrosidase-p2 (AID 348; in the data active means potency below about 10 µM; further: potency means the concentration at half of the fitted maximal effect); settings: purified GBA, blue fluorogenic substrate, 40 min
Sequence of Lysosomal acid glucosylceramidase (Homo sapiens) (P04062 whole entry, looked up): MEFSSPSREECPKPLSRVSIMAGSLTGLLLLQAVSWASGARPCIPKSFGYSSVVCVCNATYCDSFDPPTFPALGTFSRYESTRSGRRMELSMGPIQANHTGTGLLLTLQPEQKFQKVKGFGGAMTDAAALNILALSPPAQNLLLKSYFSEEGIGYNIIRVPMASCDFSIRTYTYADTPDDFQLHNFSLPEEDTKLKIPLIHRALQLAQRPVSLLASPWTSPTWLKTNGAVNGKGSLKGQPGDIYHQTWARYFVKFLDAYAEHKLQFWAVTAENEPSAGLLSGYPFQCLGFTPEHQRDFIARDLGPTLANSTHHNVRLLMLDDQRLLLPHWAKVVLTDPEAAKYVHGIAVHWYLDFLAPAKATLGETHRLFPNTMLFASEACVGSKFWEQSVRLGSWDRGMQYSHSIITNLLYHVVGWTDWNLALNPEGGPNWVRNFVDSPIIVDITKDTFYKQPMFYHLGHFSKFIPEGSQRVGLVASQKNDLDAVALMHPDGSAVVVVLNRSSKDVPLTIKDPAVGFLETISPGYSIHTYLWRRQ
Method in brief: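 Compounds titrated from 0.6 nM upwards against 0.2 nM enzyme in pH 5.9 citric acid/KH2PO4, taurocholate, tween-20; blue fluorogenic substrate 80 uM, 40 min room temperature, stopped and read Ex 365/Em 440 for AC50.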

[4] = target: Cytochrome P450 1A2 (Homo sapiens) (UniProt P05177); assay: p450-cyp1a2 (AID 410; calls by dose curve)
Sequence of Cytochrome P450 1A2 (Homo sapiens) (P05177 whole entry, looked up): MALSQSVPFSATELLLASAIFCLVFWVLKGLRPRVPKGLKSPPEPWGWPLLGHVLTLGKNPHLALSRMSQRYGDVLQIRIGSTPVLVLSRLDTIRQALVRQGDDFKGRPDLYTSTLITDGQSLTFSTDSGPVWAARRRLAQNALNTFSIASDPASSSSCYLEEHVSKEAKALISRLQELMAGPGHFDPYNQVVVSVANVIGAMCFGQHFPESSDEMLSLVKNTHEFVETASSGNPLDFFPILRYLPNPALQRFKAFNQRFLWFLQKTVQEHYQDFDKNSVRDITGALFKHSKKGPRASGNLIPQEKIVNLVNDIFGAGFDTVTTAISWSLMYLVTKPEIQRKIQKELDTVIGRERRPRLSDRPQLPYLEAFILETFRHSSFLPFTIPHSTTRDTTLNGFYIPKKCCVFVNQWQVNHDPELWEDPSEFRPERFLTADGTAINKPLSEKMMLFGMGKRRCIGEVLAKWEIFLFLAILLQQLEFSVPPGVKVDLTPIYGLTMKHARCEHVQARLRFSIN
Method in brief: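 Human CYP1A2 (20nM) demethylated Luciferin-ME at its Km (100uM) in 100mM KPO4. After 10 min compound preincubation, NADPH regeneration ran the reaction 60 min at room temperature. Luciferin was read by luminescence, normalized to 57 uM furafylline.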

[5] = Stat Signaling Pathway (AID 446; active means well fitted curve in either direction with a large enough effect, not every such curve was filed as active;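 further: ME-180 cervical cancer cells given 40 pM IL-6 alongside compound; SIE-controlled beta-lactamase reporter measured as 460/530 nm FRET emission ratio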); settings: ME-180 SIE beta-lactamase reporter, IL-6 stimulated, 5 h; at 7.69 µM (top of the series) unless noted
Method in brief: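 Reporter line: ME-180 cervical carcinoma, SIE-beta-lactamase. Treatment: compound with 40 pM IL-6, 5 hrs, 37 C, in low-serum OPTI-MEM with 10 mM HEPES pH 7.3. Detection: 460/530 nm fluorescence.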

[6] = target: Glucocorticoid receptor (Homo sapiens) (UniProt P04150); assay: GR-EFC Redistribution (AID 451; calls by dose curve; further: potency means the concentration at half of the fitted maximal effect); settings: CHO-K1 GR-EFC translocation, beta-gal luminescence, 2 h
Sequence of Glucocorticoid receptor (Homo sapiens) (P04150 whole entry, looked up, the tested form may be a part): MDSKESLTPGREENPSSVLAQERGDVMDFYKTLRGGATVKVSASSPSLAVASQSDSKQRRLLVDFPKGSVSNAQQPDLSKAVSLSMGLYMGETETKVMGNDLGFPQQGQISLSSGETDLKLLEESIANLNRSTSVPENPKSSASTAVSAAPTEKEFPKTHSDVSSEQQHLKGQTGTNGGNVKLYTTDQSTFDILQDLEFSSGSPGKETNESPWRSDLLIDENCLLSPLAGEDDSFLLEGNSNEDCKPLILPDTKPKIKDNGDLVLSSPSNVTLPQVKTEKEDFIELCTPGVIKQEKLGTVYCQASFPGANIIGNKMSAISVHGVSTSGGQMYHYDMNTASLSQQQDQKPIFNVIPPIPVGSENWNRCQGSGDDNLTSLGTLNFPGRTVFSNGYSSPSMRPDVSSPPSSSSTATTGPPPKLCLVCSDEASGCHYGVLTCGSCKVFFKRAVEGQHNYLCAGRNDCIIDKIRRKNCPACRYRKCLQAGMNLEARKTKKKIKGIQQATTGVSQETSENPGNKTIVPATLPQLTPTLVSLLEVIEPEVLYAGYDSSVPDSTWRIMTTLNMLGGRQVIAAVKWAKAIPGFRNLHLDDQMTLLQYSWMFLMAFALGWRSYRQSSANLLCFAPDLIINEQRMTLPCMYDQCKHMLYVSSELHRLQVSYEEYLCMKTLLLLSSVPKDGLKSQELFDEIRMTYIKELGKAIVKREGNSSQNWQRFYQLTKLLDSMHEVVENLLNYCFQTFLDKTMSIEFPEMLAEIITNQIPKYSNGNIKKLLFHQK
Method in brief: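 CHO-K1 cells stably expressing nuclear-localized β-gal enzyme acceptor and GR fused C-terminally to the enzyme donor fragment; ligand-driven nuclear translocation restores β-gal by complementation. Compounds titrated up to 46 uM final, 2 h at 37 °C; luminescence read.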

[7] = target: Mitogen-activated protein kinase 10 (Mus musculus) (UniProt Q61831); assay: JNK3 AlphaScreen Assay (AID 530; active means well fitted curve in either direction with a large enough effect, not every such curve was filed as active;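 further: kinase came from lysate of stimulated human HepG2 cells; signal reports phosphorylation of biotinylated GST-cJun 1-79 at Ser73 with 10 µM ATP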)
Method in brief: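 JNK3 came from HepG2 lysates pre-activated with IL-1beta and TNF-alpha and phosphorylated biotinylated GST-cJun (1-79) at 10 uM ATP, pH 7.6, room temperature. Compounds were titrated. AlphaScreen signal used anti-phospho-cJun (Ser73) antibody.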

[8] = target: 3',5'-cyclic-AMP phosphodiesterase 4B (Homo sapiens) (UniProt Q07343); assay: qHTS Assay for Inhibitors of PDE-IV (AID 607; active means well fitted activation curve with a large enough effect in the main read-out, with a control signal flat, not every such curve was filed as active)
Sequence of 3',5'-cyclic-AMP phosphodiesterase 4B (Homo sapiens) (Q07343 whole entry, looked up): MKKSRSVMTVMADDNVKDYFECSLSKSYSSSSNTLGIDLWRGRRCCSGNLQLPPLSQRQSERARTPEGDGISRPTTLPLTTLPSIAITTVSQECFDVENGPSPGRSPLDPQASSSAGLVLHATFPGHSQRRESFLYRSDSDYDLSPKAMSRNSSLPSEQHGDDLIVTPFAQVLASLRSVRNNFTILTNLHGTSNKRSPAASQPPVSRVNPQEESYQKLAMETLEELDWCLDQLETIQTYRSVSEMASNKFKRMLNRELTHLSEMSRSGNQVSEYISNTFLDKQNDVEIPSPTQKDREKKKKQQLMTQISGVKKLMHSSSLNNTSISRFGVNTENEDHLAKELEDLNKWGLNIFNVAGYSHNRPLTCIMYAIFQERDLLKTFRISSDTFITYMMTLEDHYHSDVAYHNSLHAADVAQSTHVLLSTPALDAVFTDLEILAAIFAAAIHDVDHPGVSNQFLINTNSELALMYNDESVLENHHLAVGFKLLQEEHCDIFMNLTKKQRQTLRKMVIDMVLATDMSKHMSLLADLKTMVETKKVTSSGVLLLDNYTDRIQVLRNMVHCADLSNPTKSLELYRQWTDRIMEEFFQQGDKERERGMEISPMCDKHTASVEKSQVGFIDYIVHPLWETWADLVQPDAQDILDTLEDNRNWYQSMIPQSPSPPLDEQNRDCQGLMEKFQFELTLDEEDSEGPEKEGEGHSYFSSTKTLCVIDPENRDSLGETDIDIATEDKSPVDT
Method in brief: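 Cell-based read-out of cAMP via a modified cyclic nucleotide-gated channel and membrane potential dye (535/590 nm) in HEK293 cells expressing PDE4 endogenously. Compounds tested up to 22.9 uM final; 100 uM RO 20-1724 reference.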

[9] = target: Cytochrome P450 2D6 (Homo sapiens) (UniProt P10635); assay: qHTS Assay for Inhibitors and Substrates of Cytochrome P450 2D6 (AID 891); further: potency means the concentration at half of the fitted maximal effect; nearly all actives have a fitted effect of over 60% in size
Sequence of Cytochrome P450 2D6 (Homo sapiens) (P10635 whole entry, looked up): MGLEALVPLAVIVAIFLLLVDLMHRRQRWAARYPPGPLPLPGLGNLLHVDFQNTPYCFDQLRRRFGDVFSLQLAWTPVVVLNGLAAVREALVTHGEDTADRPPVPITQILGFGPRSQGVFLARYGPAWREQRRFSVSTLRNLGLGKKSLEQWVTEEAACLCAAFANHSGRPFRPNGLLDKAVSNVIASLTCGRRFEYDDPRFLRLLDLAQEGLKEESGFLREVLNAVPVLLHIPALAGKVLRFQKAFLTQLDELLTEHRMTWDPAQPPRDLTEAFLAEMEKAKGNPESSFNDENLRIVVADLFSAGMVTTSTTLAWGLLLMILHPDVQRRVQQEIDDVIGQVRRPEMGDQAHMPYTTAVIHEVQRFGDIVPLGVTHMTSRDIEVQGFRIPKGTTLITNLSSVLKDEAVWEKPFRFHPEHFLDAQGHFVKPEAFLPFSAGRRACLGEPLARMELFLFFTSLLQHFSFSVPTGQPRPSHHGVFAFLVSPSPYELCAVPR
Method in brief: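 Human CYP2D6 (5 nM) with 30 uM Luciferin-ME EGE (at Km) in 100 mM KPO4, compound preincubated 10 min, then NADPH regeneration system for 60 min at room temperature. Luciferin read by luminescence; normalized to 1.43 uM quinidine.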

[10] = qHTS profiling for inhibitors of Plasmodium falciparum (3D7) proliferation (AID 743322);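 further: infected erythrocytes exposed to compound for 72 h before lysis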; settings: P. falciparum 3D7 proliferation; at 28.7 µM (top of the series)
Method in brief: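 Erythrocytes infected with P. falciparum (0.3% parasitemia, 2.5% hematocrit) incubated with compounds 72 h at 37 C, 5% CO2. Lysis with saponin/Triton buffer containing SYBR Green I, overnight at room temperature in the dark; DNA fluorescence (485/535 nm) normalised to 0.29 uM artemisinin and DMSO.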

[11] = qHTS profiling for inhibitors of Plasmodium falciparum (DD2) proliferation (AID 743323; call rule not given here); settings: lower = more inhibition; at 28.7 µM (top of the series)
Method in brief: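 Parasite DNA quantified by SYBR Green fluorescence (ex 485, em 535 nm) after saponin/Triton lysis and overnight dark incubation. Cultures: 0.3% parasitemia, 2.5% hematocrit, 72 h, 37 C; data scaled between DMSO and 0.29 uM artemisinin.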

[12] = qHTS profiling for inhibitors of Plasmodium falciparum (HB3) proliferation (AID 743324); settings: Plasmodium falciparum HB3 blood-stage proliferation; at 28.7 µM (top of the series)
Method in brief: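 P. falciparum HB3 grown in erythrocytes (0.3% parasitemia, 2.5% hematocrit final) with compound for 72 h at 37 C, 5% CO2. Parasite DNA detected by SYBR Green after saponin/triton lysis overnight; normalized to 0.29 uM artemisinin and DMSO.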

[13] = Primary qHTS for small molecule stabilizers of the endoplasmic reticulum resident proteome: Secreted ER Calcium Modulated Protein (SERCaMP) assay (AID 1508630)
Method in brief: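 GLuc-SERCaMP-expressing SH-SY5Y cells, pretreated 16 h with compound, are challenged with thapsigargin to empty ER calcium stores; after 4 h, coelenterazine is added directly to the medium and luminescence is imaged.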

For `Cc1ccsc1CN(C)c1ncnc2ccc(-c3ccc([C@@H](C)O)o3)cc12`, the Potency [1] was “inactive” and the Potency [2] was 6.49 µM (active).

With `COc1ccc(-c2nnc3n2N=C(c2c(OC)cccc2OC)CS3)cc1OC` the Potency [1] was “inactive” and the Potency [2] was “inactive”.

For `CCOC(=O)c1nn(-c2ccccc2)c(=O)c2c(N)sc(C)c12`, the Potency [1] was “inactive”.

For `Cc1noc(C)c1C(=O)N1CCC2(CCCN(C(c3ccccc3)c3ccccc3)C2)CC1`, the Potency [3] was > 11.4 µM (inactive), the Potency [4] was “inactive” and the activity, negative = inhibition [5] was -11.6% (inactive). For the same compound, the Potency [6] was > 46 µM (inactive), the outcome [7] was “inactive” and the Potency [8] was “inactive”. For the same compound, the Potency [9] was 2 µM (active), the remaining parasite growth % (stronger effect = lower value) [10] was 18.5% and the activity, percent of control [11] was 22.6%. The remaining proliferation (% of control), lower = more inhibition [12] was 10.2%, the Potency [1] was “inactive” and the Potency [13] was “inactive”.
